Bioassay records (PubChem)
NPC1 prom act: activates the NPC1 promoter. Huh7 NPC1 promoter luciferase reporter, 24 h. Potency, µM (highest dose often 9.22 µM), without a hit: at the top dose activation, hits mostly activators. 2.4% of 320,000 active; note: % of control where 0% means no effect; nearly all actives have a fitted effect of over 60% in size
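Luminescence read-out of NPC1 promoter-driven luciferase in stably transfected Huh7 cells; compounds delivered in DMSO and left 24 h at 37C, 5% CO2, qHTS titration format.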
ELG1 genotoxic: induces genotoxicity in HEK293T cells with luciferase-tagged ELG1; HEK293T ELG1-luciferase reporter, luminescence, 16 h; Potency, µM (doses to about 46 µM), inactives show at the highest dose activity change, positive = activation, actives largely listed as activators; 1.3% of 330,000 active; note: % of control where 0% means no effect; nearly all actives have a fitted effect of over 60% in size
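HEK293T cells expressing luciferase-tagged ELG1 were exposed to compound or DMSO vehicle for 16 hr at 37 °C and 5% CO2. Luciferase activity was then measured with ONE-Glo after 30 min at room temperature.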
Rab9 prom act: activates the Rab9 promoter; Huh7 Rab9 promoter-luciferase reporter, luminescence, 24 h; Potency, µM (series often up to 9.22 µM), without a hit: at the highest dose activation, negative = inhibition, most hits filed as activators; 2.8% of 320,000 active; AID 485297; note: % of control where 0% means no effect; nearly all actives have a fitted effect of over 60% in size
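Luciferase signal after 10 min detection reagent at ambient indicates Rab9 promoter upregulation; stably transfected Huh7 cells were treated 24 h with compound in DMSO at 37 °C, 5% CO2.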
Luc counter: blocks Kinase-Glo luciferase, a counter-screen artifact | Potency, µM (titrated, usually from 38.3 µM), inactives show at the highest dose activity change, negative = inhibition, most hits filed as inhibitors | Kinase-Glo luciferase, ATP luminescence, 8 min | 0.28% of 200,000 active | AID 1379; note: % is set by controls: 0 for no effect and ±100 for the full control effect; nearly all actives have a fitted effect of over 60% in size
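Inhibition of Kinase-Glo luciferase light generation was assessed at 10 uM ATP in pH 7.2 imidazole buffer, with luminescence measured after eight minutes at ambient temperature.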
SMN2 splice up: SMN2 splice variant enhancement; Potency, µM (top dose mostly 46.1 µM), for the others: at the highest dose activity change, positive = activation, hits mostly activators; HEK293 SMN2-luciferase splicing reporter, luminescence, 30-36 h; 2.8% of 210,000 active; note: % of control where 0% means no effect; nearly all actives have a fitted effect of over 55% in size
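qHTS luciferase splicing reporter: luminescence rises when SMN2 exon 7 is included in transfected HEK293 cells. Compound exposure lasted 30-36 h at 37C, with 4.5 mM final sodium butyrate as control, followed by a ONE-Glo read.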
FLuc counter: inhibits or activates purified firefly luciferase, miR-21 counter-screen; Potency, µM (series often up to 57.5 µM), for inactives: at the highest dose activity change, negative = inhibition, hits mostly inhibitors; 6.9% of 360,000 active; purified FLuc, Km substrates, luminescence inhibition;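 note: plate controls were vehicle for no effect and reference inhibitor for full effect; nearly all actives have a fitted effect of over 55% in size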
Target sequence (P08659 whole entry, looked up): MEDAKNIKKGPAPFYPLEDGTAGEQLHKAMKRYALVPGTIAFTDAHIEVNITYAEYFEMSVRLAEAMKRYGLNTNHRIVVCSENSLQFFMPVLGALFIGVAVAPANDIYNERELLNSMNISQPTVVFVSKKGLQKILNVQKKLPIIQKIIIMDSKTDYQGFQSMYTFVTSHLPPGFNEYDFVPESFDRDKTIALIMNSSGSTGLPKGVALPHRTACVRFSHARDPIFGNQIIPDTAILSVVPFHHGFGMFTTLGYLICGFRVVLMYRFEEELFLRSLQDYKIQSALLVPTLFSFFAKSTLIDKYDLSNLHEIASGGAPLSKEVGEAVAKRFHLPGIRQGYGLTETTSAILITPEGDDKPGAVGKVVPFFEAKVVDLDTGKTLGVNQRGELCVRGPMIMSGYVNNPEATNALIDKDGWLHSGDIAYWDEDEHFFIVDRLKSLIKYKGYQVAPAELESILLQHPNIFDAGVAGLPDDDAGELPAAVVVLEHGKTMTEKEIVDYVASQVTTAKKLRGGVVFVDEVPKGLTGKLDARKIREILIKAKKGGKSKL
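Purified P. pyralis luciferase, 10 nM final, with Km-level 10 uM D-luciferin and 10 uM ATP in 50 mM Tris acetate pH 7.5, 10 mM Mg acetate, 0.01% Tween-20, 0.05% BSA; 6-point qHTS titration about 60 µM downward; luminescence read.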
* hit, by the source's call; ? = inconclusive; . = no result given; [ ] = another dose, or the depositor's remark. An excerpt weighted towards active compounds, which were near 7.5% of everything screened. Calls come from the whole dose curve; as a rule, active = well fitted curve in the direction sought with a large enough effect; inconclusive = small, poorly fitted or top-dose-only effect, or another doubt; inactive = no such curve, though single readings can be large; an effect the other way counts as inactive or inconclusive. Potency is the fitted concentration of half-maximal effect.

SMILES	NPC1 prom act	ELG1 genotoxic	Rab9 prom act	Luc counter	SMN2 splice up	FLuc counter
Nn1c(SCC(=O)Nc2nnc(-c3ccccc3)o2)nnc1C1CC1	11%	-1%	-2%	.	.	8.5µM*
COc1ccc(-n2c(/C=C/c3cc(OC)c(OC)cc3OC)nc3cc4ccccc4cc3c2=O)cc1Cl	.	.	.	.	.	-3%
Cc1ccc(-c2cc(C(=O)NCc3ccco3)c3ccccc3n2)o1	-6%	-9%	14%	-9%	-7%	12µM*
COc1ccc(N/C=C/C(=O)C(C)(C)C)cc1	0%	10%	-3%	4%	.	12µM*
Cc1cc(C)cc(NC(=O)CN(c2cc(C(F)(F)F)ccc2Cl)S(=O)(=O)c2ccccc2)c1	.	.	.	.	3%	-1%
COc1ccc(NC(=O)CN(C)CC(=O)Nc2sc3c(c2C#N)CCC3)cc1	-1%	0%	6%	.	.	-13%
CCc1ccc(NC(=O)Cn2cnc3sc(C)c(S(=O)(=O)N4CCC(C)CC4)c3c2=O)cc1	.	.	.	.	8%	-1%
Cc1snc(SCC(=O)c2ccc(Cl)cc2)c1C#N	?	10%	?	1%	-3%	?
COc1cccc(/C=N\NC(=O)Cn2nnc3ccccc32)c1O	-14%	?	-26%	-2%	.	17µM*
O=C(Nc1ccc2oc(-c3ccccc3F)nc2c1)c1ccccc1Cl	.	.	.	.	14µM*	3.4µM*
COc1cc(C(=O)Nc2ccc3c(c2)OCCO3)ccc1OC(F)F	3.2µM*	?	2.8µM*	-17%	14µM*	6µM*
COc1ccccc1C(=O)Nc1nc(-c2ccc3c(c2)OCCO3)cs1	-7%	-3%	4%	3%	-40%	?
Cc1cc(/C=C2\SC(N)=NC2=O)c(C)n1-c1ccc(F)cc1	19%	10%	19%	0%	.	0.85µM*
COc1ccc(OC)c(/C=C/C(=O)Nc2ccc3c(c2)CCC3)c1	6%	0%	1%	5%	12%	11µM*
NC(N)=NCCC[C@H](NC(=O)CC1(CC(=O)N2CCN(C3c4ccccc4NC(=O)c4ccccc43)CC2)CCCC1)C(=O)NCCn1c(=O)n(-c2ccccc2)n(-c2ccccc2)c1=O (stereo partly specified)	.	.	.	-3%	12%	.
Cc1cc(C)cc(NC(=O)c2ccc(CSc3nnc(C)s3)cc2)c1	3%	8%	10%	-4%	0%	7.6µM*
C/C(=N/NC(=O)c1ccc(Br)o1)c1cccs1	2.5µM*	9.2µM*	4µM*	.	.	17µM*
c1ccc(-n2ncc3c(N4CCCCC4)ncnc32)cc1	0.32µM*	0.46µM*	?	-18%	-87%	0.27µM*
Cc1ccc(NC(=O)COC(=O)c2c(C)nn(-c3ccccc3)c2C)cc1	0%	2%	-6%	.	.	-2%
O=C(N/N=C/c1cccc(O)c1)c1csc2ccccc12	16%	16%	-5%	-4%	0%	21µM*
O=C(Cc1ccsc1)NNC(=O)c1ccccc1O	16%	7%	12%	.	.	?
Cc1ccc(/C=N\NC(=O)/C(=C\Nc2nccc(C)n2)NC(=O)c2ccccc2)cc1	-4%	-3%	-2%	.	.	15µM*
CCOc1cc2sc(N3CCC(C(=O)Nc4ccccc4C(=O)OC)CC3)nc2cc1Br	.	.	.	.	8%	-2%
O=C(O)CSc1nc2sc3c(c2c(=O)n1Cc1ccccc1)CCCCC3	24%	?	22%	.	.	?
COc1ccccc1NC(=O)CCNS(=O)(=O)c1ccc2c(c1)CC(C)N2C(=O)C1CC1 (stereo unspecified)	2%	0%[9.26 µM]	1%	.	.	-1%
SMILES	NPC1 prom act	ELG1 genotoxic	Rab9 prom act	Luc counter	SMN2 splice up	FLuc counter
O=C(Nc1ccccc1)OC1CC2CC1C1CCCC21 (stereo unspecified)	?	?	2.5µM*	6%	.	7.6µM*
Cc1ccc(-c2cn(-c3cccc(Cl)c3)c(S(=O)(=O)CC(=O)Nc3cccc(C)c3)n2)cc1	.	.	.	.	16µM*	-13%
Cc1ccc(-n2ncc3c(NCCCn4ccnc4)ncnc32)cc1	.	.	.	.	.	12µM*
O=C(Nc1ccccc1N1CCOCC1)c1cc2c(s1)CCCCC2	27%	7%	?	3%	.	4.8µM*
O=C(NNC(=O)c1cc2ccccc2o1)c1ccncc1	.	4%	.	.	.	.
O=C(Cc1ccccc1)NCCSCc1ccco1	-1%	7%	29%	1%	-5%	-20%
O=C(NCc1ccco1)c1cc(-c2cccnc2)nc2ccccc12	-5%	-2%	-8%	1%	-7%	-5%
CCCN1CCN(CCCNC(=O)c2cnn(-c3ccc(F)cc3)c2-n2cccc2)CC1	.	.	.	.	.	0%
CCN1C[C@@H]2[C@@H]3C(=O)N(Cc4ccccc4)C(=O)[C@@H]3[C@](Cc3ccccc3)(C(=O)OC)N2C1=NC	.	7%	.	.	.	.
COc1ccc(-c2oc3cc(O)c(OC)c(O)c3c(=O)c2OC)cc1	-20%	18%	-1%	.	.	19µM*
O=[N+]([O-])c1ccc(C23CC4CC(CC(O)(C4)C2)C3)cc1	2.8µM*	16%[9.26 µM]	1.6µM*	.	.	11µM*
NC(N)=NCC(O)CN(c1ccccc1)c1ccccc1 (stereo unspecified)	-6%	-7%	-2%	.	.	0%
O=C(Nc1ccc(CN2CCS(=O)(=O)CC2)cc1)c1ccc(C(F)(F)F)cc1	-14%	8%	-26%	.	.	17µM*
O=C(NCc1ccc(Cl)cc1)c1cnn2ccccc12	4µM*	?	2.5µM*	-1%	?	13µM*
O=C(O)c1cn(-c2ccccc2)nc1-c1ccc(F)cc1	-2%	0%[9.26 µM]	1%	.	.	?
CCOC(=O)c1c(NC2=NS(=O)(=O)c3ccccc32)sc2c1CCCCC2	1.4µM*	1%	?	.	.	0%
O=C(Nc1ccc(OC(F)(F)F)cc1)c1noc2c1CCCC2	.	.	.	.	8.9µM*	?
CCS(=O)(=O)N1Cc2ccccc2CC1C(=O)Nc1nc2ccccc2s1 (stereo unspecified)	1%	2.3µM*	10%	-2%	-47%	5.4µM*
O=S(=O)(Nc1ccccc1)c1ccc(-c2csnn2)cc1	-4%	-5%	1%	.	.	-2%
